KLK7 zymogen act: activates the human kallikrein-7 zymogen. activation, % at 7 µM. 0.9% of 370,000 active. purified proKLK7, EDANS-DABCYL substrate fluorescence; 100% is mature enzyme control, 0% vehicle. P49862. AID 652039;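 active = activation above the mean of all tested compounds plus 3 SD, computed per campaign excluding outliers beyond control limits, cut at about 13% in these data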
PfG6PD inh: PfG6PD (Plasmodium falciparum) enzyme inhibition; inhibition, % at 20 µM; PfGluPho enzyme, NADPH resazurin-diaphorase fluorescence; 0.78% of 350,000 active; AID 504690;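 active = inhibition reaching at least a set limit at 20 µM in the primary screen, cut at about 59% in these data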;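 note: 0% = DMSO wells with substrate and 100% = DMSO wells lacking glucose-6-phosphate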
Neddyl block: cullin neddylation inhibition | P61081+Q13564 | TR-FRET cullin neddylation, biochemical | calls only at 25 µM | 0.58% of 360,000 active | AID 651699; in the data active = inhibition above about 36%
Target sequence (P61081 whole entry, looked up): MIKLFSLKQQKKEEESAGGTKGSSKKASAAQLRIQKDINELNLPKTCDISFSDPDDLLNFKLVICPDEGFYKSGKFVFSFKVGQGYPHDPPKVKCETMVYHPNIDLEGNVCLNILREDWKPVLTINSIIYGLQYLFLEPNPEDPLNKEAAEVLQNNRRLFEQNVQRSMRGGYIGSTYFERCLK
Target sequence (Q13564 whole entry, looked up): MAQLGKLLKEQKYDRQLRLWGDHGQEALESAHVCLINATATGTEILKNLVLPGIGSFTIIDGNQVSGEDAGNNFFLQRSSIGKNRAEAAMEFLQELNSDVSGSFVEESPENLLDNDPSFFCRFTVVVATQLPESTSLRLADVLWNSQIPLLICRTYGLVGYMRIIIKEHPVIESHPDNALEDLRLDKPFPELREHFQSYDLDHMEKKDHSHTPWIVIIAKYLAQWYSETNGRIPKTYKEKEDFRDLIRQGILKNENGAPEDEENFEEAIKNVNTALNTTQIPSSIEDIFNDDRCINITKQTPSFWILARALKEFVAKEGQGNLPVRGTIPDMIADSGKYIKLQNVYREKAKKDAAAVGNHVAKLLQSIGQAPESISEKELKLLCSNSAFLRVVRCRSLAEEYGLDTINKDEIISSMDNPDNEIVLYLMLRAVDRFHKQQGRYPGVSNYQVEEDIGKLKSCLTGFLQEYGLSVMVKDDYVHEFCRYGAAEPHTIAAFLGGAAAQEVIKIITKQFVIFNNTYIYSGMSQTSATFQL
FAS-TE inh: inhibitors of human fatty acid synthase thioesterase domain; P49327; recombinant FAS-TE, OMFH fluorogenic substrate, fluorescence endpoint; inhibition, % at 15 µM; 0.67% of 360,000 active; AID 602261;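 active = compounds whose normalised, plate-corrected inhibition of enzyme fluorescence in the single-dose primary screen is 50% or more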;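 note: 0% = DMSO with enzyme and 100% = substrate without enzyme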
FAS-TE inh conf: FAS thioesterase (human) inhibition, confirmation; shares compounds with FAS-TE inh; recombinant FAS-TE, OMFH fluorogenic substrate, fluorescence; inhibition, % at 15 µM; 45% of 2,300 active; AID 624325;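 active = compounds inhibiting the enzyme by at least 50% at 15 µM in any one of the replicates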;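 note: 0% = enzyme with DMSO only and 100% = wells lacking enzyme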
Active calls of the source: *; i = inactive; / = not tested or not shown. Sampled rows, rich in hits. Any-hit rate of the full collection: about 2.7%.

SMILES | KLK7 zymogen act | PfG6PD inh | Neddyl block | FAS-TE inh | FAS-TE inh conf
Cc1cc(Cl)ccc1NC(=O)COC(=O)c1cc([N+](=O)[O-])ccc1N1CCOCC1 | -1.0 | 21.6 | i | 76.7* | 79.2*
O=C(COC(=O)c1cc([N+](=O)[O-])ccc1N1CCOCC1)c1ccc(F)cc1 | 0.2 | 17.7 | i | 69.4* | 39.6*
COc1ccc(C(=O)Nc2nc3c(s2)CCCC3)cc1S(=O)(=O)N1CCCc2ccccc21 | -19.9 | 6.6 | i | 63.0* | 17.1
Cc1ccc(C(=O)N/C(=C\c2cn(S(=O)(=O)N(C)C)c3ccccc23)C(=O)NCCN2CCOCC2)cc1 | 0.7 | -7.2 | i | 60.4* | 66.9*
COc1ccc2sc(-c3ccc(S(C)(=O)=O)cc3)c(-c3ccc4c(c3)OCCO4)c2c1 | -65.6 | 1.0 | i | 57.4* | 22.3
COc1ccc(Cc2c(-c3ccc(F)cc3)nc3ccc(Cl)cn23)c(C)c1 | -0.5 | / | i | -4.8 | /
COC(=O)CC(NC(=O)Nc1ccc(C)cc1)c1cccc([N+](=O)[O-])c1 (stereo not given) | 0.5 | -7.8 | i | 52.8* | 65.2*
Cc1c2c(cc3c1[nH]c1ccccc13)C=NCC2 | 3.7 | 20.6 | i | -153.2 | /
CCSc1nc2ccccc2n1Cc1cccc([N+](=O)[O-])c1 | -0.2 | 12.1 | i | 58.7* | 19.7
CC1=C(O)C(=O)C(c2c(C)cc(C)c(Br)c2C)=C(O)C1=O | -0.2 | -38.4 | i | 68.0* | 78.3*
CCOC1=C2[C@@H](CN(S(=O)(=O)c3ccccc3C)[C@H]2c2ccc(Cl)cc2)[C@H]2C(=O)N(c3ccccc3)C(=O)[C@H]2C1 | -0.8 | / | i | 83.3* | 16.1
C=CCn1c(SCC)nc2sc3c(c2c1=O)CCc1ccccc1-3 | -0.1 | -1.3 | i | 15.1 | /
CCOc1ccc(C2CC(=O)N(Nc3ccc([N+](=O)[O-])cc3[N+](=O)[O-])C2=O)cc1 (stereo not given) | 0.9 | -4.4 | i | 85.9* | 69.4*
CCOC1=C2[C@@H](CN(S(=O)(=O)c3ccc(C)cc3)[C@H]2c2ccccc2F)[C@H]2C(=O)N(c3ccccc3)C(=O)[C@H]2C1 | -0.6 | / | i | 31.6 | /
Cn1c(SCc2cccc([N+](=O)[O-])c2)nc2ccccc2c1=O | 0.4 | -8.6 | i | 42.6 | /
Cc1csc2c(=O)sc(NC(=O)c3ccc(F)cc3)nc12 | -0.1 | 7.7 | i | -1.0 | /
COC(=O)c1ccccc1NC(=S)NC(NC(=O)c1ccco1)C(Cl)(Cl)Cl (stereo not given) | / | 4.2 | i | 50.5* | 42.0
O=C(COc1ccc(S(=O)(=O)N2CCCCC2)cc1)Nc1ccccc1F | 0.0 | 6.5 | i | 52.3* | 54.8*
Cc1cc(C)c(Cn2cnc(-c3ccc([N+](=O)[O-])cc3)c2)c(C)c1 | -0.4 | 32.6 | i | 53.8* | 52.8*
O=C(CSc1nc2ccccc2n1S(=O)(=O)c1cccc([N+](=O)[O-])c1)NCCc1ccccc1 | 0.5 | -21.4 | i | 76.1* | 69.1*
Cc1cc(C)cc(C(=O)OCCN(C)C2CN(Cc3cn(Cc4ccc([N+](=O)[O-])cc4)nn3)S(=O)(=O)C2)c1 (stereo not given) | 0.5 | / | / | / | /
Cc1ccc(S(=O)(=O)N/N=C2/CCCCC2C2CCCCC2)cc1[N+](=O)[O-] (stereo not given) | -0.5 | -12.4 | i | 31.3 | /
CCOC(=O)N1CCN(C(=O)c2cccn3c(=O)c4cc(Br)ccc4nc23)CC1 | 0.9 | 10.2 | / | 1.0 | /
COc1ccc(C/C(N)=N/OC(=O)c2cccc([N+](=O)[O-])c2)cc1 | -0.1 | -2.3 | i | 54.0* | 48.1*
CCN(CC)C(=O)CC[C@H]1CC[C@]2(CCCN(Cc3cccnc3)C2)O1 | -0.3 | / | / | / | /
SMILES | KLK7 zymogen act | PfG6PD inh | Neddyl block | FAS-TE inh | FAS-TE inh conf
COc1ccc([C@@H]2[C@@H]3C(=O)N(C(C)(C)C)C(=O)[C@@H]3[C@]3(CC(C)C)C(=O)N(c4cccc(Br)c4)C(=O)N23)cc1 | 0.1 | -3.4 | i | 57.9* | 40.0
CCOC(=O)NC[C@@]1(C(=O)OC)CC(=O)N(Cc2ccc(Cl)cc2)[C@@H]1c1ccc(OC)cc1 | 0.2 | / | / | / | /
CCCCCCCCN1C(=O)[C@@H](CC(=O)NCc2cccs2)C[C@@]2(C(=O)OC)C1=C[C@H](C(C)C)O[C@@H]2C1CC1 | 1.0 | / | / | / | /
N=C1/C(=C\c2ccc(-c3cc(Cl)cc(Cl)c3)o2)C(=O)N=C2SC=C(c3ccccc3)N12 | 0.9 | 7.4 | i | 17.0 | /
CC(C)C[C@@]12C(=O)N(c3cccc(Cl)c3)C(=O)N1[C@H](c1ccc(Br)cc1)[C@@H]1C(=O)N(C(C)(C)C)C(=O)[C@@H]12 | 0.8 | 0.1 | i | 49.8 | /
C[C@H](CO)N1C[C@H](C)[C@@H](CN(C)C(=O)Nc2ccccc2)Oc2c(NC(=O)Nc3ccc(C(F)(F)F)cc3)cccc2C1=O | -0.4 | 14.3 | i | 83.3* | 92.0*

Screens from PubChem BioAssay.
